# Experimental data from PubChem BioAssay (EPA / NIEHS).
# A structure can be active in one record and inactive in another. Activity calls are given as the source filed them. The calls were made as follows: active = hit-call score of the fitted dose curve at least 0.9, where 1 is the maximum; inactive = score below 0.9.
# Legend:
# [1] = ATG_CRE_CIS: Attagene CIS-FACTORIAL HepG2 Assay for human cAMP Responsive Element (CRE) binding protein 3 (AID 2282926); conditions: HepG2 CRE cis-reporter, Attagene multiplexed mRNA; actives raise or lower the signal
# How it was run: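 Assay format: transient reporter transfection of HepG2, 24 h treatment, total RNA isolation with DNase I step. Reporter abundance read by fluorescence after PCR and capillary separation; DMSO-normalised gain or loss fitting.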
# [2] = target: CCAAT/enhancer-binding protein beta (Homo sapiens) (UniProt P17676); assay: ATG_C_EBP_CIS: Attagene CIS-FACTORIAL HepG2 Assay for human CCAAT/Enhancer Binding Protein (C/EBP) beta (AID 2282927); conditions: HepG2 Attagene cis-factorial transcription factor reporter; actives raise or lower the signal
# How it was run: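 Endogenous transcription factor activity in human liver HepG2 cells is inferred from induction of a CEBPB-linked reporter mRNA. Exposure lasts 24 h; activity is fitted in both directions relative to DMSO.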
# [3] = ATG_CMV_CIS: Attagene CIS-FACTORIAL HepG2 Assay for human CMV (Internal Marker) (AID 2282928); conditions: HepG2 CMV promoter reporter, transcription factor profiling; actives raise or lower the signal;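 also: endpoint acts as a background internal control marker rather than a target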
# How it was run: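 Bidirectional fits against DMSO are applied to reporter mRNA, read by RT-PCR with capillary electrophoresis, from HepG2 cells exposed 24 h. The endpoint serves as an internal CMV background marker within the cis-factorial reporter panel.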
# [4] = target: Aryl hydrocarbon receptor (Homo sapiens) (UniProt P35869); assay: ATG_Ahr_CIS: Attagene CIS-FACTORIAL HepG2 Assay for human Aryl Hydrocarbon Receptor (Ahr) (AID 2282930); conditions: HepG2 AhR cis-factorial reporter transcription; actives raise or lower the signal
# How it was run: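 Transient MRTU transfection of HepG2 → 24 h compound exposure → total RNA, oligo(dT) RT → PCR, 6-FAM extension, HpaI cut → CE fluorescence. DMSO = baseline; bidirectional curve fit.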
# [5] = ATG_AP_1_CIS: Attagene CIS-FACTORIAL HepG2 Assay for human Activator Protein 1 (AP-1) (AID 2282931); conditions: HepG2 Attagene cis-factorial AP-1 reporter mRNA; actives raise or lower the signal
# How it was run: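 Multiplexed HepG2 reporter assay, 24 h dosing. mRNA induction detected by RT-PCR plus capillary electrophoresis. Activity fitted in both directions against DMSO.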
# [6] = ATG_AP_2_CIS: Attagene CIS-FACTORIAL HepG2 Assay for human Activator Protein 2 (AP-2) (AID 2282932); conditions: HepG2 AP-2 cis-reporter, Attagene transcription factor profiling; actives raise or lower the signal
# How it was run: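 Endogenous transcription factor activity is reported through transfected multiplex reporter constructs in HepG2, after 24 h of compound exposure. Transcripts were quantified by RT-PCR and capillary electrophoresis of fluorescent fragments. Bidirectional fit against DMSO.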
# [7] = ATG_BRE_CIS: Attagene CIS-FACTORIAL HepG2 Assay for human Bone Morphogenetic Protein (BMP) Response Element (BRE) (AID 2282933); conditions: HepG2 BMP response element reporter, Attagene transcription factor profiling; actives raise or lower the signal
# How it was run: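 Fluorescence-labelled reporter cDNA fragments, separated by capillary electrophoresis, gave the signal for this component of a 52-readout multiplex. HepG2 cells were transfected, exposed to chemicals for 24 h, and compared with DMSO using bidirectional fitting.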
# [8] = target: Retinoic acid receptor alpha (Homo sapiens) (UniProt P10276); assay: ATG_DR5_RAR_CIS: Attagene CIS-FACTORIAL HepG2 Assay for human Retinoic Acid Receptor Alpha (RARE), DR5 submotif (AID 2282934); conditions: HepG2 Attagene cis-factorial RARE DR5 reporter, mRNA; actives raise or lower the signal;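 as to AC50: reporter responds to endogenous RAR alpha beta and gamma in HepG2 not RARA alone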
# How it was run: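 Transient MRTU transfection of HepG2; 24 h compound treatment; TriZol RNA, oligo(dT) RT, PCR, FAM labelling, capillary electrophoresis. Bidirectional fit vs DMSO. Endogenous TF activity at DR5 RARE.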
# [9] = APR_HepG2_P-H2AX_72hr: Apredica 72-hour HepG2 Assay for H2AX Phosphorylation (AID 2282916); conditions: imaging, actives raise or lower the signal;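 also: phospho-histone H2A.x immunostain intensity per cell marking DNA damage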
# How it was run: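 Human hepatoma HepG2 cells are dosed across ten concentrations (0.39 to 200 uM, 0.5% v/v DMSO) and incubated 72 hr. Phospho-histone H2A.x is then detected by antibody staining alongside c-Jun and Hoechst, and quantified by automated fluorescence imaging.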
# [10] = APR_HepG2_MitoMembPot_72hr: Apredica 72-hour HepG2 Assay for Mitochondrial Membrane Potential (AID 2282917); conditions: imaging, actives raise or lower the signal
# How it was run: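 Membrane potential read by MitoTracker Red CMXRos (250 nM, 30 min, pre-fixation) fluorescence imaging of HepG2 after 72 hr exposure. Ten concentrations, 0.39–200 uM, duplicate wells, 0.5% DMSO; fitted in both directions against DMSO baseline.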
# [11] = APR_HepG2_MitoticArrest_72hr: Apredica 72-hour HepG2 Assay for Mitotic Arrest (AID 2282918); conditions: high-content imaging, actives raise or lower the signal
# How it was run: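 Read-out is phospho-histone H3 immunofluorescence with Hoechst nuclear segmentation, imaged at 20x. Human HepG2 liver cells received ten concentrations (0.39–200 uM, final DMSO 0.5% v/v) for 72 hr before fixation. Gain or loss of signal was fitted relative to DMSO.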
# [12] = APR_HepG2_MicrotubuleCSK_72hr: Apredica 72-hour HepG2 Assay for Microtubule CSK Stabilty (AID 2282919); conditions: HepG2 microtubule cytoskeleton, high-content imaging, actives raise or lower the signal
# How it was run: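 High-content imaging of alpha-tubulin staining in fixed HepG2 cells after 72 hr treatment with ten concentrations from 0.39 to 200 uM (0.5% DMSO). Fitting was bidirectional against DMSO; taxol served as positive control.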
# [13] = APR_HepG2_P-H2AX_24hr: Apredica 24-hour HepG2 Assay for H2AX Phosphorylation (AID 2282920); conditions: high-content imaging, actives raise or lower the signal
# How it was run: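 HepG2, 24 hr, cpd 0.39–200 uM (10 conc, duplicate), DMSO 0.5% v/v final. Fix 3.7% formaldehyde, Triton X-100 permeabilize, anti-phospho-H2A.x 1:200 + Hoechst 2 ug/mL. Imaged, bidirectional fit vs DMSO.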
# [14] = APR_HepG2_StressKinase_72hr: Apredica 72-hour HepG2 Assay for Stress Kinase (AID 2282921); conditions: HepG2 stress kinase (phospho-c-Jun) imaging, actives raise or lower the signal
# How it was run: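 After a 72 h compound treatment spanning 0.39 to 200 uM, formaldehyde-fixed cells are labelled for phosphorylated c-Jun and nuclei, imaged by automated fluorescence microscopy, and activity is fitted in both directions relative to DMSO controls.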
# [15] = APR_HepG2_StressKinase_24hr: Apredica 24-hour HepG2 Assay for Stress Kinase (AID 2282922); conditions: HepG2 stress kinase (phospho-c-Jun) imaging, actives raise or lower the signal
# How it was run: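 High-content imaging of phospho-c-Jun immunofluorescence in fixed, permeabilized HepG2 cells after 24 h dosing. Ten concentrations, 0.39 to 200 uM, run in duplicate at 0.5% v/v DMSO; gain or loss of signal versus DMSO.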
# [16] = APR_HepG2_p53Act_72hr: Apredica 72-hour HepG2 Assay for p53 Activation (AID 2282923); conditions: high-content imaging, actives raise or lower the signal;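 also: average cellular p53 protein immunofluorescence intensity in HepG2 cells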
# How it was run: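 Imaging-based endpoint: after 72 hr compound exposure (up to 200 uM, 0.5% DMSO), fixed and permeabilized monolayers were labelled with anti-p53 antibody and imaged; signal change in either direction was fitted relative to DMSO controls.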
# [17] = APR_HepG2_MitoMass_72hr: Apredica 72-hour HepG2 Assay for Mitochondrial Mass (AID 2282924); conditions: high-content imaging, actives raise or lower the signal;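 also: MitoTracker Red CMXRos stain intensity per cell imaged as mitochondrial mass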
# How it was run: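 Readout is imaged MitoTracker Red (250 nM, 30 min, pre-fixation) signal, fitted bidirectionally against DMSO baseline. Human HepG2 liver cells received compound 0.39–200 uM in duplicate for 72 hr, final DMSO 0.5%.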
# [18] = ATG_DR4_LXR_CIS: Attagene CIS-FACTORIAL HepG2 Assay for human Liver X Receptor (LXR), DR4 submotif (AID 2282929); conditions: HepG2 Attagene DR4 cis-reporter, mRNA transcription; actives raise or lower the signal
# How it was run: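 Fluorescence intensity of labelled reporter cDNA fragments, separated by capillary electrophoresis, gives the signal. HepG2 cells bearing cis-regulated reporter constructs were treated 24 h; activity fitted bidirectionally relative to DMSO negative control.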
# Aryl hydrocarbon receptor (Homo sapiens), sequence (P35869 whole entry, looked up): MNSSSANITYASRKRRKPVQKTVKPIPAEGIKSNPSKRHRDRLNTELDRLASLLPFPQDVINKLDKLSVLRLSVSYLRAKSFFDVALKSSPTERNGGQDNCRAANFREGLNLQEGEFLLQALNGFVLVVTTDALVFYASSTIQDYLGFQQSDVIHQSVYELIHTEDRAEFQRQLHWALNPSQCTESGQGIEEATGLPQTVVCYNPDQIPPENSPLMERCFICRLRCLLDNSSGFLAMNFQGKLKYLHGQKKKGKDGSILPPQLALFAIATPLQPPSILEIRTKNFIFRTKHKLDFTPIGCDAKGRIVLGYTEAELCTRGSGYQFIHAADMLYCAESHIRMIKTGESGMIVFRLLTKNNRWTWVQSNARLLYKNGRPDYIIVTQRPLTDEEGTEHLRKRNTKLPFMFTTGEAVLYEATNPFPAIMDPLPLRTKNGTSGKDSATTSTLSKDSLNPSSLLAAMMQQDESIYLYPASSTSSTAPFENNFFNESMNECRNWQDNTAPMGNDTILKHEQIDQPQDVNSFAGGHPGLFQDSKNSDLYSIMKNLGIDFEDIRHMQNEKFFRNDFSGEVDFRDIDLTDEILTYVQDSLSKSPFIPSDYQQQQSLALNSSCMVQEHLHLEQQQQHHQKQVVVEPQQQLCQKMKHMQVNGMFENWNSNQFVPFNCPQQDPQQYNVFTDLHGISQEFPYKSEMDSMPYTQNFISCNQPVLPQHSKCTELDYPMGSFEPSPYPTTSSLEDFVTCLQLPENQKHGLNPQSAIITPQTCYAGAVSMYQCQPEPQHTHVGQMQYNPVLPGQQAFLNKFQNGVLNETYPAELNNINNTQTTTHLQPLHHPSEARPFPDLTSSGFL
# Retinoic acid receptor alpha (Homo sapiens), sequence (P10276 whole entry, looked up): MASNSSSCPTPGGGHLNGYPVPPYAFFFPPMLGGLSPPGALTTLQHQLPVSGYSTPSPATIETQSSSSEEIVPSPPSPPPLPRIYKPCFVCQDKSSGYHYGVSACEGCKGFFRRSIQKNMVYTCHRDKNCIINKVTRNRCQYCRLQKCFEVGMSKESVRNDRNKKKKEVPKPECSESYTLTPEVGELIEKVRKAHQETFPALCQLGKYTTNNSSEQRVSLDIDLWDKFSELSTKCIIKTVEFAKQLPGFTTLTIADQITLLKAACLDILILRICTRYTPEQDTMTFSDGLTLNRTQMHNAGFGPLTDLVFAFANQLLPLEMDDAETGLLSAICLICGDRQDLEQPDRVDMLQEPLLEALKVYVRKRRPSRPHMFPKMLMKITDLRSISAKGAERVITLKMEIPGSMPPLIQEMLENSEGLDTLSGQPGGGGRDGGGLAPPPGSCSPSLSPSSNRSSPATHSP
# CCAAT/enhancer-binding protein beta (Homo sapiens), sequence (P17676 whole entry, looked up): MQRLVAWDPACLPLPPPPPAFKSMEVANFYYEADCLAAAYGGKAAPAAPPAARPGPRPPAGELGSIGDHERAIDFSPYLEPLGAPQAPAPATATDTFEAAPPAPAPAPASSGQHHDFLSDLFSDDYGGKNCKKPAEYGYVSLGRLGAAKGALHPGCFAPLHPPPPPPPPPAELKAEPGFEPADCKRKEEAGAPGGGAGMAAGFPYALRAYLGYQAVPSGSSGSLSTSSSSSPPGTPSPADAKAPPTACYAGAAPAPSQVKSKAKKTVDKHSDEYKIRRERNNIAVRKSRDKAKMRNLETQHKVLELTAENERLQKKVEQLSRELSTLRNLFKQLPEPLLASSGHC
structure (smiles),measurement,setting,value
NCC(F)(F)C(F)(F)C(F)(F)C(F)(F)C(F)(F)C(F)(F)C(F)(F)F,outcome,[1],inactive
same,outcome,[2],inactive
same,outcome,[3],inactive
same,outcome,[4],inactive
same,outcome,[5],inactive
same,outcome,[6],inactive
same,outcome,[7],inactive
same,outcome,[8],inactive
OCCC(F)(F)C(F)(F)C(F)(F)C(F)(F)C(F)(F)C(F)(F)F,outcome,[9],inactive
same,outcome,[10],inactive
same,outcome,[11],inactive
same,outcome,[12],inactive
same,outcome,[13],inactive
same,outcome,[14],inactive
same,outcome,[15],inactive
same,outcome,[16],inactive
same,outcome,[17],inactive
same,AC50,[1],154 µM (active)
same,outcome,[1],inactive
same,AC50,[2],146 µM (active)
same,outcome,[2],inactive
same,AC50,[3],145 µM (active)
same,outcome,[3],inactive
same,outcome,[4],inactive
same,outcome,[6],inactive
same,outcome,[7],inactive
same,outcome,[8],inactive
O=C(O)c1ccccc1C(c1ccc(O)cc1)c1ccc(O)cc1,outcome,[9],inactive
same,outcome,[10],inactive
same,outcome,[11],inactive
same,outcome,[12],inactive
same,outcome,[13],inactive
same,outcome,[14],inactive
same,outcome,[15],inactive
same,outcome,[17],inactive
same,outcome,[1],inactive
same,outcome,[2],inactive
same,outcome,[3],inactive
same,outcome,[18],inactive
same,AC50,[4],64.8 µM (active)
same,outcome,[4],inactive
same,outcome,[5],inactive
same,outcome,[6],inactive
same,outcome,[7],inactive
same,outcome,[8],inactive
CCCCCCCCOC(=O)CCCCCCCCC(=O)OCCCCCCCC,outcome,[9],inactive
same,outcome,[10],inactive
same,outcome,[11],inactive
same,outcome,[12],inactive
same,outcome,[13],inactive
same,outcome,[14],inactive
same,outcome,[15],inactive
same,outcome,[16],inactive
same,outcome,[17],inactive
same,outcome,[1],inactive
same,outcome,[2],inactive
same,outcome,[3],inactive
same,outcome,[18],inactive
same,outcome,[4],inactive
same,outcome,[5],inactive
same,outcome,[6],inactive
same,outcome,[7],inactive
same,outcome,[8],inactive
O=C1OC2(c3ccccc31)c1cc(Br)c(O)c(Br)c1Oc1c2cc(Br)c(O)c1Br,outcome,[1],inactive
same,outcome,[2],inactive
same,AC50,[3],93 µM (active)
same,outcome,[3],inactive
same,outcome,[4],inactive
same,outcome,[5],inactive
same,outcome,[6],inactive
same,outcome,[7],inactive
same,outcome,[8],inactive
FC(F)(I)C(F)(F)C(F)(F)C(F)(F)C(F)(F)C(F)(F)I,outcome,[1],inactive
same,outcome,[2],inactive
same,AC50,[3],9.48 µM (active)
same,outcome,[4],inactive
same,outcome,[5],inactive
same,outcome,[6],inactive
same,outcome,[7],inactive
same,outcome,[8],inactive
Cc1cc(CCN2CCN(c3nsc4ccccc34)CC2)cc2c1NC(=O)CC2(C)C,AC50,[9],11.2 µM (active)
same,outcome,[10],inactive
same,AC50,[11],39.7 µM (active)
same,AC50,[12],37.6 µM (active)
same,AC50,[13],22 µM (active)
same,outcome,[14],inactive
same,outcome,[15],inactive
same,AC50,[16],33.8 µM (active)
same,AC50,[17],29 µM (active)
same,outcome,[1],inactive
same,AC50,[2],7.43 µM (active)
same,outcome,[3],inactive
same,AC50,[18],2.82 µM (active)
same,outcome,[4],inactive
same,outcome,[6],inactive
same,outcome,[7],inactive
same,AC50,[8],3.74 µM (active)
